# Screens: PubChem BioAssay, National Center for Advancing Translational Sciences (NCATS)
# GCN5L2 inh = qHTS Assay for Inhibitors of GCN5L2. Histone acetyltransferase KAT2A (Homo sapiens), Q92830. GCN5L2 HAT assay, ThioGlo1 CoA-SH fluorescence. Potency, µM (top dose mostly 58.9 µM), without a hit: top-dose activity change, negative = inhibition, hits mostly inhibitors. actives 0.21% (n = 390,000)
#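 Titration-based screen in which CoA formation is detected via maleimide probe ThioGlo1 (50uM) turning fluorescent on thiol reaction; substrates H3(1-25) 75uM and acetyl-CoA 70uM, GCN5L2 20nM, 20 min incubation at room temperature.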
# TDP1 cell noCPT = qHTS for Inhibitors of human tyrosyl-DNA phosphodiesterase 1 (TDP1): qHTS in cells in absence of CPT; DT40 Tdp1-/- hTDP1 cells, no CPT, ATP luminescence, 48 h; Potency, µM (series often up to 46.2 µM), without a hit: at the top dose activity change, negative = growth inhibition, actives largely listed as inhibitors; actives 15% (n = 420,000); AID 686978, 2013; also: nearly all actives have a fitted effect of over 55% in size
#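 Compound effects on proliferation are scored in DT40 Tdp1-/-;hTDP1 cells in the absence of CPT. ATP levels (CellTiter-Glo luminescence) are recorded after a ≥48 hr, 37 °C incubation.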
# PLK1 PBD inh = qHTS for Inhibitors of PLK1-PDB (polo-like kinase 1 - polo-box domain): Primary Screen | Potency, µM, without a hit: max response, negative = inhibition, usual class: inhibitors | actives 2.8% (n = 360,000) | AID 720504, 2013 | Plk1 PBD binding of FITC phosphopeptide, fluorescence polarization; also: series mostly up to about 57 µM; nearly all actives have a fitted effect of over 65% in size
# TDP1 inh = qHTS Assay for Inhibitors of Tyrosyl-DNA Phosphodiesterase (TDP1); Tyrosyl-DNA phosphodiesterase 1 (Homo sapiens), Q9NUW8; recombinant TDP1, AlphaScreen DNA substrate cleavage; Potency, µM (series often up to 130 µM), inactives show at the top dose activity change, negative = inhibition, most hits filed as inhibitors; actives 0.28% (n = 350,000); AID 485290, 2010; also: nearly all actives have a fitted effect of over 40% in size
#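 Tdp1 1 nM final; 15 min RT w/ cpd; substrate 15 nM, 5 min; beads 10 ug/ml, 10 min; AlphaScreen read. Neg ctrl: no enzyme.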
# VDR inh = Inhibitors of the vitamin D receptor (VDR): qHTS; Potency, µM, without a hit: max response, negative = inhibition, usual class: inhibitors; actives 0.93% (n = 400,000); VDR-SRC2-3 peptide fluorescence polarization, 2 h; Vitamin D3 receptor (Homo sapiens), P11473
# Target sequence (P11473 whole entry, looked up): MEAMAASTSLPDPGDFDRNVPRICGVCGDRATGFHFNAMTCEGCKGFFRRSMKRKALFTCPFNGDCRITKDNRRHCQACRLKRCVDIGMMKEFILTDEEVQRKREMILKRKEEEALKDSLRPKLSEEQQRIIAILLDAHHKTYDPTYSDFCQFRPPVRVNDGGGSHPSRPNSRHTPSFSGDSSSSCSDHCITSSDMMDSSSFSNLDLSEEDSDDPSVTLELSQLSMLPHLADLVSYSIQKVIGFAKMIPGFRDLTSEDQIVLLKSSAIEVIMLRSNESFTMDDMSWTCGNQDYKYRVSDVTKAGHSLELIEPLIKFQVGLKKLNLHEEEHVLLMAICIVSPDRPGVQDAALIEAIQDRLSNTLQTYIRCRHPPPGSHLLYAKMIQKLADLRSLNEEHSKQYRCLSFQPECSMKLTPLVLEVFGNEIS
#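 Fluorescence polarization assay measuring small-molecule disruption of VDR binding to the coregulator peptide SRC2-3. Compounds were pin-transferred (23 nl) into the reagent mix and incubated 2 h at room temperature before reading.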
# DT40 TDP1 CPT = qHTS for Inhibitors of human tyrosyl-DNA phosphodiesterase 1 (TDP1): qHTS in cells in presence of CPT; chicken DT40 Tdp1-/-;hTDP1 cells + 20 nM CPT, ATP luminescence, 48 h; Potency, µM (highest dose often 46.2 µM), for inactives: at the highest dose activity change, negative = growth inhibition, actives largely listed as inhibitors; actives 12% (n = 420,000); AID 686979, 2013; also: nearly all actives have a fitted effect of over 55% in size
#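 Chicken DT40 Tdp1-/- cells complemented with human TDP1, 400 cells/well, exposed to compounds plus 20 nM camptothecin for at least 48 h at 37 C; viability read as ATP content by CellTiter-Glo luminescence.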
# * hit, by the source's call; ? = inconclusive; / = no result shown; [ ] = another dose, or the depositor's remark. Most compounds without a hit are left out; they make up all but 18% or so of the library. Calls follow the shape of the dose curve; as a rule, active = well fitted curve in the direction sought with a large enough effect; inconclusive = small, poorly fitted or top-dose-only effect, or another doubt; inactive = no such curve, though single readings can be large; an effect the other way counts as inactive or inconclusive. % is scaled to controls: 0 for no effect and ±100 for the full control effect; potency is read from the fitted curve at half-maximal effect.
SMILES,GCN5L2 inh,TDP1 cell noCPT,PLK1 PBD inh,TDP1 inh,VDR inh,DT40 TDP1 CPT
[O-]/[N+](=C\c1ccncc1)c1ccccc1,-10%,?,-11%,0%,79µM*,21µM*
CCC(CC)c1nnc(NC(=O)c2ccc3ccccc3n2)s1,-2%,11µM*,1%,6%,-13%,?
COC(=O)c1cc(NC(=O)Nc2ccc3snnc3c2)cc(C(=O)OC)c1,-13%,-5%,/,-3%,12%,-12%
Cc1ccccc1-c1cc(N(C)Cc2ccco2)ncn1,-4%,-8%,/,/,45µM*,?
COc1cccc(NC(=O)CSc2nc3c([nH]c4ccccc43)c(=O)n2-c2cccc(Cl)c2)c1,-15%,-43%,/,8%,0%,?
O=S(=O)(c1ccc(N2CCC(c3ccc(Cl)cc3)=N2)cc1)N(CCO)CCO,-21%,?,30µM*,/,3%,?
COC(=O)c1ccccc1C(=O)NCC1Cc2cc(-c3nc(C)cnc3C)ccc2O1 (centres undefined),/,-9%,/,/,/,11%[9.04 µM]
O=C(COc1ccc(Cl)cc1)Nc1ccc(O)c(-c2nc3ccccc3s2)c1,?,?,/,7%,7%,?
CCOC(=O)C1=CC[C@@H](c2ccccc2)N(S(=O)(=O)c2ccc(C)cc2)[C@H]1C=C(C)C,/,12µM*,-9%,/,/,16µM*
Cc1ccc(Cl)cc1NS(=O)(=O)c1ccc(N2CCCCS2(=O)=O)cc1,-9%,12µM*,/,6%,9%,?
COCCNc1nc(-c2ccccc2F)c2sc(-c3ccccc3)cc2n1,/,?,-6%,/,/,18µM*
O=C1OCCN1C(=O)[C@H]1[C@H](c2ccccc2)C(c2ccccc2)=NN1c1ccc(Br)cc1,?,?,-9%,-9%[56.1 µM],6%,-26%
Cc1ccc(C)c(N(CC(=O)NC2CCCC2)C(=O)c2oc(C(C)(C)C)cc2C)c1,-1%,9.2µM*,-4%,0%,2%,8.2µM*
O=C(NCCC1=CCCCC1)c1cc(S(=O)(=O)N2CCOCC2)ccc1Cl,3%,?,-9%,/,-11%,?
CC1CCN(C(=O)c2ccc(S(=O)(=O)Cc3cccc(F)c3)c([N+](=O)[O-])c2)CC1,-1%,?,?,4%,?,?
CCOc1ccccc1C1NC(c2ccc3c(c2)OCO3)=CC(c2ccccc2O)N1 (centres undefined),/,14µM*,/,1%,-16%,11µM*
O=C(C1COc2ccccc2O1)N1CCN(c2nc3ccc(F)cc3s2)CC1 (centres undefined),-5%,21µM*,/,5%,0%,?
CCN(CC(=O)Nc1cc(Cl)ccc1C)C(=O)c1ccc2c(c1)NC(=O)C(C)S2 (centres undefined),-8%,?,1%,5%,-14%,?
NC(=O)c1cccc(-c2ccnc3c2CC(C(=O)NCc2ccc(F)c(F)c2)O3)c1 (centres undefined),/,8.2µM*,-7%,/,/,4.6µM*
Cc1cccc(NC(=O)Cn2nnc(C(=O)NCc3cccs3)c2N)c1C,-14%,?,?,5%,-22%,0%
CCCn1c(SCC(=O)N2CCN(c3ccccc3)CC2)nc2ccccc2c1=O,-20%,?,-1%,9%,-12%,?
N=c1c(C(=O)NCC2CCCO2)cc2c(=O)n3ccccc3nc2n1Cc1ccc(Cl)cc1 (centres undefined),-2%,16µM*,-7%,1%,13%,10µM*
Cc1cc(NC(=O)c2ccc(-c3ccccc3[N+](=O)[O-])o2)no1,-2%,?,-4%,1%,8%,?
Cc1c2cnn(-c3ccccc3)c(=O)c2c(C)n1CC(=O)NCCc1ccc(Cl)cc1,0%,-4%,/,-3%,7%,-18%
CCC(Nc1ncnc2ccc(-c3c(C)noc3C)cc12)c1ccccc1 (centres undefined),/,/,/,7%,/,/
SMILES,GCN5L2 inh,TDP1 cell noCPT,PLK1 PBD inh,TDP1 inh,VDR inh,DT40 TDP1 CPT
CCOC(=O)N1CCN(C(=O)c2ccc(Cn3c(=S)[nH]c4cc(OCC)c(OCC)cc4c3=O)cc2)CC1,-4%,9.2µM*,-14%,3%,-11%,10µM*
O=C(O)c1ccccc1C(=O)Nc1ccc(Br)c(C(F)(F)F)c1,-7%,-1%,-7%,1%,1%,-5%
C=C(c1cn(C(C)=O)c2ccccc12)c1cn(C(C)=O)c2ccccc12,/,?,-2%,/,2%,23µM*
COc1cc(OC)cc(-c2sc3ccc(OC)cc3c2C#CC(C)(C)O)c1,-3%,-12%,-11%,-6%,-22%,-15%
O=C(Cn1c2ccccc2c(=O)c2ccccc21)N/N=C/c1ccc(N2CCCC2)c([N+](=O)[O-])c1,-6%,?,-5%,3%,0%,18µM*
O=C(NCc1ccco1)c1cc(-c2ccccc2)on1,-9%,?,-6%,-2%,-13%,-27%
CSc1oc(-c2ccc(F)cc2)nc1S(=O)(=O)c1ccccc1,-5%,-15%,-7%,0%,28%,-1%
Cc1ccc(Cl)cc1NC(=O)c1cnn2c(C(F)F)cc(-c3ccccc3)nc12,-2%,-17%,/,5%,1%,-13%
C[n+]1c2n(c3ccccc31)N=C(c1ccc(Br)cc1)CS2,-4%,0.52µM*,-12%,-5%,?,0.65µM*
COc1ccccc1Nc1nn2c(=O)c3ccc(C(=O)N4CCCC(C)C4)cc3nc2s1 (centres undefined),-12%,23µM*,-16%,15%,-5%,12µM*
COc1ccc(C(=O)/C=C/c2cn(CC(O)CN(CC(C)C)CC(C)C)c3ccccc23)cc1 (centres undefined),-22%,16µM*,/,-3%,7%,15µM*
COc1ccc(N(Cc2cc3cc(OC)ccc3[nH]c2=O)C(=O)c2cccnc2)cc1,4%,23µM*,-3%,0%,10%,16µM*
COCCNC(=S)NNc1ccc(Cl)c(C(=O)O)c1,0%,32%,27µM*,-6%,-15%,-4%
CC(C)NC(=O)N[C@H]1CC[C@H](CC(=O)NCc2ccc(Oc3ccccc3)cc2)O[C@@H]1CO,/,?,-14%,/,/,?
